The values that follow come from paper PMC4552634, “A New Set of Chemical Starting Points with Plasmodium falciparum Transmission-Blocking Potential for Antimalarial Drug Discovery” (PLoS ONE, 2015).

The whole screen tested about 13,000 compounds, of which about 3,200 (25%) showed an effect of 50% or more. The list shows a part of the results.

This experiment has as its system P. falciparum stage V gametocytes. Details: BacTiter-Glo ATP luminescence viability of purified stage V gametocytes in 384-well plates, per cent inhibition versus DMSO. Conditions: 48 h, 5 µM; inhibitor.
The term % Inhibition denotes the drop in the measured response relative to a control, in per cent. Consider `CC(C)(C)c1ccc(OC(=O)c2ccc(NC(=O)N[C@@H](Cc3ccc(O)cc3)C(=O)NC3CCN(Cc4ccc(O)cc4)C3)cc2)cc1` (stereo partly drawn) [TCMDC-135359], for which the “% Inhibition” value turned out to be 23.01%.
With `CCCc1nc2c(N3CC(NC(=O)/C=C/c4ccccc4)C3)cccc2n1C1CC1` [TCMDC-134613] the figure was 8.32%; with `O=C(Nc1ccc(OC2CCN(Cc3ccsc3)C2)c(Cl)c1)c1ccco1` (stereo not shown) [TCMDC-133950], 41.88%; with `CC(C)n1c(C(C)(C)C)cc2c3c(N)nc(N)nc3ccc21` [TCMDC-137311], 32.82%.
Take `COc1nc2c(CCN3CC[C@H](NCc4cc(C#N)c5c(c4)CCO5)[C@H](O)C3)ccnc2cc1F` [TCMDC-135969]: the “% Inhibition” value is recorded as -20.52%.
The same measure for `CN1CC=C(c2csc3ccc(NC(=O)Nc4ccc(-c5ccncc5)c(Cl)c4)cc23)CC1` [TCMDC-139226]: -3.853%.
The same measure for `COc1cc2nc(N3CCC(C(N)=O)CC3)nc(NCc3ccccc3)c2cc1OC` [TCMDC-132023]: 16.05%; for `Cc1cc(NN=Cc2ccccc2F)c2ccccc2n1` [TCMDC-123982]: -9.703%.
With `Cc1cccc(C(=O)Nc2ccnc(N3CCCN(Cc4cccc(O)c4)CC3)c2)c1` [TCMDC-134959] the figure was -37.26%.
With `COc1ccc(-n2ccnc2SCC(=O)Nc2cc(Cl)ccc2OC)c(OC)c1` [TCMDC-125135], the “% Inhibition” value amounted to -9.787%.
The same measure for `O=C(C=Cc1cccc(F)c1)NC1CCC(CCN2CCc3ccc(-c4cnccn4)cc3CC2)CC1` (stereo not shown) [TCMDC-140326]: -57.13%; for `O=C(Nc1ccc2c(c1)OCO2)c1cc(-c2cccnc2)nc2ccc(Cl)cc12` [TCMDC-125213]: -64.78%.
As for `COc1ccc(NC(=O)[C@H](Cc2ccccc2)Nc2cc(C)nc(NCCc3ccc(F)cc3)n2)cc1` [TCMDC-134786], the “% Inhibition” value is reported as 103.7%.
The same measure for `Cc1cc(-c2ccc3c(c2)CCN(CCC2CCC(NC(=O)/C=C/c4ccc(F)cc4)CC2)CC3)on1` (stereo not shown) [TCMDC-139926]: -90.16%.
The same measure for `CCc1cn2c3c(cc(C(=O)N[C@@H](Cc4ccccc4)[C@H](O)CNC4CCCC4)cc13)N(C)S(=O)(=O)CC2` [TCMDC-135803]: 56.31%.
The same measure for `Cc1cc(N(C)C)nc(Nc2ccc(NC(=O)C(C)Oc3ccccc3)cc2)n1` (stereo not shown) [TCMDC-124974]: 7.49%.
For `CC(C)(CNC(=O)[C@@H]1CCCN(Cc2ccc(Cl)cc2)C1)c1nc(-c2ccc(Cl)c(O)c2)c(-c2ccncc2)[nH]1` [TCMDC-141139], the “% Inhibition” value is reported as 5.708%.
The same measure for `C=C[C@H]1CN2CC[C@H]1C[C@H]2[C@H](O)c1ccnc2ccccc12` [TCMDC-123934]: 4.056%; for `O=C(Nc1cccc(CN2CCN(C(=O)c3cccc(Cl)c3)CC2)c1)c1ccco1` [TCMDC-136322]: -11.21%; for `Cc1[nH]c(C)c(-c2ccc(-c3ccc(Cl)cc3)nc2)c(=O)c1Br` [TCMDC-136159]: 67.06%.
With `CCOc1ccc(C2CCN(CCN3CCC(NC(=O)c4ccc(-c5ccc(C(F)(F)F)cc5)cc4)CC3)CC2)c(OCC2CC2)c1` [TCMDC-138832] the figure was -29.12%; with `COc1cccc(OC)c1C(=O)Nc1cccc(-c2nn3ccccc3c2-c2ccnc(Nc3cccc(F)c3)n2)c1` [TCMDC-135847], -55.46%; with `O=C(NCC1CCC(C(=O)NC2CCCc3ccccc32)CC1)c1ccc(O)c(-c2cccc([N+](=O)[O-])c2)c1` (stereo not shown) [TCMDC-140882], 10.62%.
The same measure for `CCc1cn(C)c2c(N3CCCC3=O)cc(C(=O)N[C@@H](Cc3ccccc3)[C@H](O)CNC(C)(C)CCCC(C)C)cc12` [TCMDC-135199]: 78.23%; for `Oc1ccc(-c2nc3c4cc(I)ccc4c4ccc(I)cc4c3[nH]2)cc1` [TCMDC-124199]: -25%; for `COc1cc(NC(=O)c2cccc([N+](=O)[O-])c2)cc(S(=O)(=O)c2ccc(Cl)cc2)c1` [TCMDC-124901]: 21.63%.
As for `O=C(Nc1ccc(-c2cccc(-c3nc4ccc(C(F)(F)F)cc4[nH]3)c2)cc1)c1cccnc1` [TCMDC-136926], the “% Inhibition” value is 86.45%.
The same measure for `COc1ccc2nccc([C@@H](O)CN3CCC(NCc4ccc5nnsc5c4)CC3)c2c1` [TCMDC-140923]: 19.95%; for `CC(C)(C)OC(=O)N[C@@H](CS(=O)(=O)CCN=C(N)COCc1ccccc1)C(=O)OC(C)(C)C` [TCMDC-138107]: 24.21%.
In the case of `CN(Cc1ccccc1)C(=O)c1nn(CCCN2CCC(N3CCCC3)CC2)cc1-c1ccc(Cl)c(Cl)c1` [TCMDC-141730], the “% Inhibition” value is recorded as 45.58%.
With `COc1cc2nc(N(C)CC3COc4ccccc4O3)nc(N)c2cc1OC.Cl` (stereo not drawn) [TCMDC-131889] the figure was -22.31%; with `O=C(Cc1cccc(Cl)c1)Nc1cccc(-c2c[nH]c3nc(Nc4cccc(O)c4)ncc23)c1` [TCMDC-134681], -6.738%; with `CCOCCCNc1ncc(-c2ccsc2)c(-c2nc(C)cs2)n1` [TCMDC-124842], 18.59%.
With `O=C(Nc1cccc(OC2CCN(Cc3ccsc3)CC2)c1)c1ccc(C(F)(F)F)cc1` [TCMDC-133737] the figure was -11.34%; with `COc1cccc(-c2csc(C(=O)NCC3CCN(Cc4ccc(C(C)C)cc4)C3)c2)c1` (stereo not shown) [TCMDC-134439], 107.3%; with `OC1(CNCc2ccccc2)CCN(CCc2c[nH]c3ccc(F)cc23)CC1` [TCMDC-131975], 35.49%.
With `NC1CCN(CCNCc2cccc(-c3ccc(-c4nc5ccc(C(F)(F)F)cc5[nH]4)cc3)c2)C1` (stereo not drawn) [TCMDC-133841] the figure was 98.1%; with `CN1CC[C@@H](Oc2cc(NC(=O)Nc3ccccc3Br)ccc2Cl)C1` [TCMDC-136144], 79.19%; with `Cc1cccc(S(=O)(=O)Nc2cccc(CCN3CCC(N4CCCCC4)CC3)c2)c1` [TCMDC-134087], 26.17%.
Take `Cc1cccc2[nH]c(-c3ccc(-c4ccc(CN5CCCCC5)cc4)cc3)nc12` [TCMDC-133901]: the “% Inhibition” value is given as -1.455%.
The same measure for `CC(C)C[C@@H](/C=N/N1CCNC1=O)NC(=O)[C@H](CC(C)C)NC(=O)c1ccc(OCCN2CCOCC2)cc1` [TCMDC-136227]: 6.84%; for `O=C(Nc1cc(C(F)(F)F)ccc1-n1cncn1)C1(c2ccccc2)CC1` [TCMDC-125454]: 25.16%; for `Cc1cccc(CN2CCC(C(=O)Nc3ccc(-c4nc5ccccc5[nH]4)cc3)CC2)n1` [TCMDC-124614]: -28.63%.
With `CN(C)c1ccc(C=CC(=O)NC(=O)c2ccccc2O)cc1` [TCMDC-125391] the figure was 21.33%; with `COC(=O)c1ccc(CC(C)NCC(O)c2cccc(OCc3ccccc3)c2)cc1` (stereo not drawn) [TCMDC-131486], 29.25%; with `CN1CCC(N(Cc2ccc(N3CCN(Cc4c[nH]c5ccc(Cl)cc45)CC3)nc2)C2CC2)CC1` [TCMDC-125090], 56.06%.
With `CCCc1cc(Cc2cnc(N)nc2N)cc(OCCCCCC(=O)O)c1OC` [TCMDC-137182] the figure was 2.989%.
Regarding `COc1cc(NCC2(CNCc3cn(Cc4ccccc4)c4ccccc34)CCCCC2)nc2ccccc12.Cl` [TCMDC-140539], the “% Inhibition” value is on record as 107.8%.
With `CNC(=O)C1Cc2c([nH]c3ccc(Cl)cc23)C2(CCN(CCc3ccccc3)CC2)N1` (stereo not shown) [TCMDC-141285] the figure was -33.98%; with `O=[N+]([O-])c1ccc2c(c1)c1ccccc1n2Cc1ccccc1O` [TCMDC-124344], 66.38%.
With `O=C(CCCc1ccccc1)Nc1cccc(N2CCC(N3CCN(c4ccccc4O)CC3)CC2)c1` [TCMDC-124664] the figure was -59.43%; with `CCOC(=O)c1ccc(NC(=O)Nc2cccc(-c3cccc(-c4nc5c(C)cccc5[nH]4)c3)c2)cc1` [TCMDC-133264], -4.791%.
The same measure for `CC(=O)Oc1cc(OCc2ccccc2)c(OC(C)=O)c(OCc2ccccc2)c1` [TCMDC-123938]: -24.96%.
For the compound `COc1ccc(CNCCCCCNCc2ccc(Cl)c(Cl)c2)cc1Cl` [TCMDC-140365], the “% Inhibition” value was determined as 23.3%.
The same measure for `COc1cc(NC(=O)N2CCOC(CCN3CCC4(CCc5ccccc54)CC3)(c3ccc(Cl)c(Cl)c3)C2)cc(OC)c1OC` (stereo not shown) [TCMDC-135346]: -4.106%; for `Nc1cccc(CNCc2cccc(-c3cccc(-c4nc5ccc(F)cc5[nH]4)c3)c2)c1` [TCMDC-132941]: -20.24%; for `CCN(CC)CCN(Cc1ccc(-c2ccc(C(F)(F)F)cc2)cc1)C(=O)Cn1c(SCc2ccc(F)cc2)cc(=O)c2ccccc21` [TCMDC-140791]: 99.53%.
With `Clc1cc(Nc2ncnc3sc(C#C[C@H]4CCCN4)cc23)ccc1OCc1cccnc1Cl` [TCMDC-134849] the figure was 8.343%; with `O=C(CN1CCC2(CCC1=O)CC(=O)c1ccccc1O2)NCCN1CCOCC1` (stereo not drawn) [TCMDC-133148], 11.41%; with `O=C(NC1CCCCC1)N(Cc1ccccc1-c1ccc(CNCCc2ccccc2)cc1)C1CCN(Cc2ccccc2)CC1` [TCMDC-140625], 106.9%.
With `COc1ccc(-c2cccc(NC(=O)c3ccc(Cl)cc3)c2)cc1CN1CCCC1` [TCMDC-132604] the figure was 46.68%; with `CC1CN(Cc2cccc(F)c2)CCN1c1ccc(NC(=O)c2cccs2)cc1` (stereo not drawn) [TCMDC-135009], 3.6%.
As to `FC(F)(F)COc1ccc(CCNCCCCNCCc2ccc(OCC(F)(F)F)c3ccccc23)c2ccccc12` [TCMDC-137282], the “% Inhibition” value was determined as 101.8%.
With `O=C(Nc1ccc(OC2CCN(Cc3ccc(F)cc3)C2)c(Cl)c1)c1ccco1` (stereo not shown) [TCMDC-133761] the figure was 61.05%; with `Cc1ccc(Nc2c3ccccc3nc3ccc(C)cc23)cc1` [TCMDC-124153], -51.64%; with `Cc1nc(NC2=NCN(CCCN3CCOCC3)CN2)nc2c(C)cccc12` [TCMDC-125086], 47.98%.
The same measure for `CC(=O)Nc1ccc(CN2CCC(NC(=O)c3ccc(-c4cccc(C(F)(F)F)c4)s3)CC2)cc1` [TCMDC-134332]: 3.235%; for `N#Cc1cccc(NC(=O)c2ccc(S(=O)(=O)NCC3CCCN3CC3CCCCC3)cc2)c1` (stereo not drawn) [TCMDC-133796]: -13.1%; for `O=C(Nc1n[nH]c2nc(-c3ccco3)c(Br)cc12)c1ccc(CN2CCCC2)cc1` [TCMDC-141483]: 10.19%.
The same measure for `COCCOc1ccc(Nc2nccc(-c3c(-c4cccc(NC(=O)c5c(F)cccc5F)c4)nn4ccccc34)n2)cc1F` [TCMDC-135995]: 27.09%.
